From ChEMBL document CHEMBL1961873, “Compounds: GSK PKIS; Assays: Nanosyn kinase panel” (2012)

Key:
[1] = molecular target: Mast/stem cell growth factor receptor Kit (Homo sapiens) (UniProt P10721); conditions: at 1 µM
[2] = test system: Mast/stem cell growth factor receptor Kit (Homo sapiens), P10721 [D816V]; conditions: at 0.1 µM
[3] = test system: Mast/stem cell growth factor receptor Kit (Homo sapiens), P10721 [D816V]; conditions: at 1 µM
[4] = test system: Mast/stem cell growth factor receptor Kit (Homo sapiens), P10721 [T670I]; conditions: at 0.1 µM
[5] = test system: Mast/stem cell growth factor receptor Kit (Homo sapiens), P10721 [T670I]; conditions: at 1 µM
[6] = test system: Mast/stem cell growth factor receptor Kit (Homo sapiens), P10721 [V560G]; conditions: at 0.1 µM
[7] = test system: Mast/stem cell growth factor receptor Kit (Homo sapiens), P10721 [V560G]; conditions: at 1 µM
[8] = molecular target: Tyrosine-protein kinase Lck (Homo sapiens) (UniProt P06239); conditions: at 0.1 µM
[9] = molecular target: Tyrosine-protein kinase Lck (Homo sapiens) (UniProt P06239); conditions: at 1 µM
[10] = molecular target: Leukocyte tyrosine kinase receptor (Homo sapiens) (UniProt P29376); conditions: at 0.1 µM
[11] = molecular target: Leukocyte tyrosine kinase receptor (Homo sapiens) (UniProt P29376); conditions: at 1 µM
[12] = molecular target: Tyrosine-protein kinase Lyn (Homo sapiens) (UniProt P07948); conditions: at 0.1 µM
[13] = molecular target: Tyrosine-protein kinase Lyn (Homo sapiens) (UniProt P07948); conditions: at 1 µM
[14] = molecular target: Tyrosine-protein kinase Lyn (Homo sapiens) (UniProt P07948); conditions: at 0.1 µM; remark: listed apart in the source
[15] = molecular target: Tyrosine-protein kinase Lyn (Homo sapiens) (UniProt P07948); conditions: at 1 µM; remark: listed apart in the source
[16] = molecular target: T1, Tyrosine-protein kinase Mer (Homo sapiens) (UniProt Q12866); conditions: at 0.1 µM
T1 sequence (whole entry): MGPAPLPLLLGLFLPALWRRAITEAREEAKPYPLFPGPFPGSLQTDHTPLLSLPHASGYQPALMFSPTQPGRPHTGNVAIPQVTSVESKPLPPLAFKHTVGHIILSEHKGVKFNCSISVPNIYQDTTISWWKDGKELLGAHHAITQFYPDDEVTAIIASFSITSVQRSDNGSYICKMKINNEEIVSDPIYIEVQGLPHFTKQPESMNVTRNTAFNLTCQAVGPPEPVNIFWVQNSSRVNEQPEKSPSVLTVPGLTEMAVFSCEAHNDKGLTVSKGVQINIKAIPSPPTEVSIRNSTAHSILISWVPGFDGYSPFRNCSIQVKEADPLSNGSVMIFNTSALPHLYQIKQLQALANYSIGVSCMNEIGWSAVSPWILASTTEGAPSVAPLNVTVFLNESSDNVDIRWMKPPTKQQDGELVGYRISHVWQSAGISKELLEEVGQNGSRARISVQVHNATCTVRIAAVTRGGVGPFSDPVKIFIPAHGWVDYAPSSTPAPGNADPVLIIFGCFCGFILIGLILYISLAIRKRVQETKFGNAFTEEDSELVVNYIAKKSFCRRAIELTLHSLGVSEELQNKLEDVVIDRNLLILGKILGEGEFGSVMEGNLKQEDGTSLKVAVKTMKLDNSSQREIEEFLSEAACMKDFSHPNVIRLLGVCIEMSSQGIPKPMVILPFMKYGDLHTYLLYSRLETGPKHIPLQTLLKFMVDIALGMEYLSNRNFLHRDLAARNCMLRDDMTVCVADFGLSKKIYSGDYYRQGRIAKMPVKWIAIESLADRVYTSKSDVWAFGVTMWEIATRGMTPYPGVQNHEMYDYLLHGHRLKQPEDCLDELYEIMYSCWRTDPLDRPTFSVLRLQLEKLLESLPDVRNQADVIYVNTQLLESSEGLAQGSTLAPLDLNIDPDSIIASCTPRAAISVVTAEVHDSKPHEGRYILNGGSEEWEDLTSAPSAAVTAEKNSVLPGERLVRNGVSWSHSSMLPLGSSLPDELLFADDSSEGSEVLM

[17] = molecular target: T1, Tyrosine-protein kinase Mer (Homo sapiens); conditions: at 1 µM
[18] = molecular target: Hepatocyte growth factor receptor (Homo sapiens) (UniProt P08581); conditions: at 0.1 µM
[19] = molecular target: Hepatocyte growth factor receptor (Homo sapiens) (UniProt P08581); conditions: at 1 µM
[20] = molecular target: T2, Muscle, skeletal receptor tyrosine-protein kinase (Homo sapiens) (UniProt O15146); conditions: at 0.1 µM;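 also: values are mean inhibition of MuSK from the GSK PKIS kinase screening panel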
T2 sequence (whole entry): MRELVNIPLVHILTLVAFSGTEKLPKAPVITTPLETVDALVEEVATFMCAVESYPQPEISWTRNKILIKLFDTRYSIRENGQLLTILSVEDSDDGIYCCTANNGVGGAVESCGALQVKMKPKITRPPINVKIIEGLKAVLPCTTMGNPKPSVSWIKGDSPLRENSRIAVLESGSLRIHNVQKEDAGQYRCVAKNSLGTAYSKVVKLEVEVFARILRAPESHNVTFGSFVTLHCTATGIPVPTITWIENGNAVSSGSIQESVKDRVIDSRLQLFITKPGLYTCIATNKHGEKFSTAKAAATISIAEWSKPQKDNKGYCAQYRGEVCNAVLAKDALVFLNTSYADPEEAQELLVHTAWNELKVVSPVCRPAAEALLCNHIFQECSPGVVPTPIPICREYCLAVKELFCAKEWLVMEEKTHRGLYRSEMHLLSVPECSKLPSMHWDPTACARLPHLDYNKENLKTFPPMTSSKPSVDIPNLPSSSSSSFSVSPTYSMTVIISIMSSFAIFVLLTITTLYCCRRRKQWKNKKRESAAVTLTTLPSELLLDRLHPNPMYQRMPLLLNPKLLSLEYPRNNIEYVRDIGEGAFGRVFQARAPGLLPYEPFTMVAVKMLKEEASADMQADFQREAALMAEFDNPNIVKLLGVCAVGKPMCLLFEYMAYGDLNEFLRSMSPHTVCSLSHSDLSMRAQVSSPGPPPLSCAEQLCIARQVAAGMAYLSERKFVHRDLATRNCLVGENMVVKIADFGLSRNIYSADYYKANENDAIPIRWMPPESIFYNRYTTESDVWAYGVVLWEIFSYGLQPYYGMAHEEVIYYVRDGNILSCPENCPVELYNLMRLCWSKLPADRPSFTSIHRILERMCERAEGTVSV

Sequence of Mast/stem cell growth factor receptor Kit (Homo sapiens), P10721 [T670I] (P10721 whole entry T670I): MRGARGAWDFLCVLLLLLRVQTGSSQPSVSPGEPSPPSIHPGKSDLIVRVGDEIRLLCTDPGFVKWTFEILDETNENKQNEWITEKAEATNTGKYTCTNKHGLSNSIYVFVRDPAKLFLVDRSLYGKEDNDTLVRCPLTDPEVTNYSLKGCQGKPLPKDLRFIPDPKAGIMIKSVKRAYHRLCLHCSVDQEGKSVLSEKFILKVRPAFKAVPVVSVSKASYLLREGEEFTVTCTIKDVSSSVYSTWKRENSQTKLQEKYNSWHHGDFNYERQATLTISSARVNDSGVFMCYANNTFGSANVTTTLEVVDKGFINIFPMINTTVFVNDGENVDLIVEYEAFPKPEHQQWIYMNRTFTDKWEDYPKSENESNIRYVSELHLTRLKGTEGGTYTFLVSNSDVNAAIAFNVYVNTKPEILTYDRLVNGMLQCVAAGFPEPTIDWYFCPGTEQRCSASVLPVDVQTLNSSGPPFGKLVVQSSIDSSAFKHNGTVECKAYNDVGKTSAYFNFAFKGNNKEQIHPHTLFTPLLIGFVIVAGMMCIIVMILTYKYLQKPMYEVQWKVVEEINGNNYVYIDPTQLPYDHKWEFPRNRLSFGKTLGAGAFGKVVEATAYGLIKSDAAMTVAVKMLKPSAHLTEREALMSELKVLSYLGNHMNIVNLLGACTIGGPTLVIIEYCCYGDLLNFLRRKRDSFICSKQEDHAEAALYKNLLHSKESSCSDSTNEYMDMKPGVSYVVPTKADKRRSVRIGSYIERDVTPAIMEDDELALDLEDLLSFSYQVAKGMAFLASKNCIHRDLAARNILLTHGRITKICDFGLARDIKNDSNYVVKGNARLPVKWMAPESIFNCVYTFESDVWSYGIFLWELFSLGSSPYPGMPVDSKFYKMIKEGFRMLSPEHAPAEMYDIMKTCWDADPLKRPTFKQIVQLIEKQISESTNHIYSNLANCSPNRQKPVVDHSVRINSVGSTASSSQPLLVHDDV
Sequence of Mast/stem cell growth factor receptor Kit (Homo sapiens), P10721 [V560G] (P10721 whole entry V560G): as the sequence (P10721 whole entry T670I) above, with V560G, I670T counted along it
Sequence of Tyrosine-protein kinase Lck (Homo sapiens) (P06239 2-509 limits assumed): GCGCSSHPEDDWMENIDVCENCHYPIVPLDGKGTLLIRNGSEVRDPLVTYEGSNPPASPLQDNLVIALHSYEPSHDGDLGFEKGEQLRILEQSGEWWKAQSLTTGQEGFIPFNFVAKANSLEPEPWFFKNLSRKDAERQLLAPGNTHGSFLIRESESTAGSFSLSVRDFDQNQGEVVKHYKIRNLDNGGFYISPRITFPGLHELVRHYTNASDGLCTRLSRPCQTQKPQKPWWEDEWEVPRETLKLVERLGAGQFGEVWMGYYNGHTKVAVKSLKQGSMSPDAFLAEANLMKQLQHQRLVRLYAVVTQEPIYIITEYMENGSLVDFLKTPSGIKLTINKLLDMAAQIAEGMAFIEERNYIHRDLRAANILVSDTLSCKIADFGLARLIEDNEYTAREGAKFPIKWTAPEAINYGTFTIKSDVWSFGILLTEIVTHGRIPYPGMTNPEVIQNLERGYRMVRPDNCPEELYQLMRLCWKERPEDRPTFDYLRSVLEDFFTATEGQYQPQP
Sequence of Hepatocyte growth factor receptor (Homo sapiens) (P08581 whole entry): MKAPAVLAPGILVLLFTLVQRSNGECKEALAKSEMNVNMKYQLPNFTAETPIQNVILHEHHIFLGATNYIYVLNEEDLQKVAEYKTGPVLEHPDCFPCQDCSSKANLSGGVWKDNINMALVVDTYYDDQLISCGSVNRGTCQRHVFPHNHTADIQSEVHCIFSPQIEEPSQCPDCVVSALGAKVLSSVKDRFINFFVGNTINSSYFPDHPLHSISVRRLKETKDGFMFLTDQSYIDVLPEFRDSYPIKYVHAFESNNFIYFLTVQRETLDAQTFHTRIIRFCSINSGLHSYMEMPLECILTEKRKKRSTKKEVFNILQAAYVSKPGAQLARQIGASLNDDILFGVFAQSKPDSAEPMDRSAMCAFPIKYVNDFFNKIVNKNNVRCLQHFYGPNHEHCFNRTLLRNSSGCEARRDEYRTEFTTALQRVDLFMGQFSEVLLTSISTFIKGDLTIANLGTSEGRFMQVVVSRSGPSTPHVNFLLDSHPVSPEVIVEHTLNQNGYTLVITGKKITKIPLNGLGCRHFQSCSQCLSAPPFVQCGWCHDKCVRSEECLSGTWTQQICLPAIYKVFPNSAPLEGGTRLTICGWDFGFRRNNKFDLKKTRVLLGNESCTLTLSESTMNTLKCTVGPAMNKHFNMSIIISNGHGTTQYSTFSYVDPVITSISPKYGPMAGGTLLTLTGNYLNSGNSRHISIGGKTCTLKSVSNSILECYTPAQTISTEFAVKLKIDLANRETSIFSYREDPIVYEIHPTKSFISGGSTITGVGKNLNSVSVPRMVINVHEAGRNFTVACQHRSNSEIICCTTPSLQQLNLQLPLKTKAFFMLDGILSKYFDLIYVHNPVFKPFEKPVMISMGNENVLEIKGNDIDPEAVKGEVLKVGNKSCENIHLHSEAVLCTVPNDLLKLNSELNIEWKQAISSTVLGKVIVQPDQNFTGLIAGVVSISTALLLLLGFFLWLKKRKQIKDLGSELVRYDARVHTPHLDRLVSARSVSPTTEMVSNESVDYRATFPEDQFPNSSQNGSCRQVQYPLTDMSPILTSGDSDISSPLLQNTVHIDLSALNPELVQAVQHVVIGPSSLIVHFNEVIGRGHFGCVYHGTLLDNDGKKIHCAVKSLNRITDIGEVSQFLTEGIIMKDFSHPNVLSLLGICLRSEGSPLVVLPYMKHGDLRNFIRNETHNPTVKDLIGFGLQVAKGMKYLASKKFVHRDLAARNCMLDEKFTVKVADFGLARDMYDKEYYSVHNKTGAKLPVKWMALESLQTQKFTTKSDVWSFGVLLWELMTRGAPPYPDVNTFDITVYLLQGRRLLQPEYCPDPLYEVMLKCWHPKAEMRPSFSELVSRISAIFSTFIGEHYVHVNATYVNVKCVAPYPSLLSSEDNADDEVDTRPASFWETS
Sequence of Tyrosine-protein kinase Lyn (Homo sapiens) (P07948 2-512 limits assumed): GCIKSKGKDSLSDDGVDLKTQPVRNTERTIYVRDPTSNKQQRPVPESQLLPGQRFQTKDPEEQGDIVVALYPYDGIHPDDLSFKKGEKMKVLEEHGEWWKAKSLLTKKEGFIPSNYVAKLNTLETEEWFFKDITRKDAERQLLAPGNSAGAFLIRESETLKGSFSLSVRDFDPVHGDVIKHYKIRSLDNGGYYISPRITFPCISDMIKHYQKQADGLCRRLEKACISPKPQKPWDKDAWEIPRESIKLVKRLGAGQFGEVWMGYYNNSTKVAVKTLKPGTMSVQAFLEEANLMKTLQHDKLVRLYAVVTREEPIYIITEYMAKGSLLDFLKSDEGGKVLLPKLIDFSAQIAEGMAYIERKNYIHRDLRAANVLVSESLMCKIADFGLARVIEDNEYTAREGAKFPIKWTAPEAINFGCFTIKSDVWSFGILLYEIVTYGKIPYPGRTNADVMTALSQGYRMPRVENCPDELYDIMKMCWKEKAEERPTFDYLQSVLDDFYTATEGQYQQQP
Sequence of Mast/stem cell growth factor receptor Kit (Homo sapiens), P10721 [D816V] (P10721 whole entry D816V): as the sequence (P10721 whole entry T670I) above, with I670T, D816V counted along it
Sequence of Mast/stem cell growth factor receptor Kit (Homo sapiens) (P10721 whole entry): as the sequence (P10721 whole entry T670I) above, with I670T counted along it
Sequence of Leukocyte tyrosine kinase receptor (Homo sapiens) (P29376 whole entry): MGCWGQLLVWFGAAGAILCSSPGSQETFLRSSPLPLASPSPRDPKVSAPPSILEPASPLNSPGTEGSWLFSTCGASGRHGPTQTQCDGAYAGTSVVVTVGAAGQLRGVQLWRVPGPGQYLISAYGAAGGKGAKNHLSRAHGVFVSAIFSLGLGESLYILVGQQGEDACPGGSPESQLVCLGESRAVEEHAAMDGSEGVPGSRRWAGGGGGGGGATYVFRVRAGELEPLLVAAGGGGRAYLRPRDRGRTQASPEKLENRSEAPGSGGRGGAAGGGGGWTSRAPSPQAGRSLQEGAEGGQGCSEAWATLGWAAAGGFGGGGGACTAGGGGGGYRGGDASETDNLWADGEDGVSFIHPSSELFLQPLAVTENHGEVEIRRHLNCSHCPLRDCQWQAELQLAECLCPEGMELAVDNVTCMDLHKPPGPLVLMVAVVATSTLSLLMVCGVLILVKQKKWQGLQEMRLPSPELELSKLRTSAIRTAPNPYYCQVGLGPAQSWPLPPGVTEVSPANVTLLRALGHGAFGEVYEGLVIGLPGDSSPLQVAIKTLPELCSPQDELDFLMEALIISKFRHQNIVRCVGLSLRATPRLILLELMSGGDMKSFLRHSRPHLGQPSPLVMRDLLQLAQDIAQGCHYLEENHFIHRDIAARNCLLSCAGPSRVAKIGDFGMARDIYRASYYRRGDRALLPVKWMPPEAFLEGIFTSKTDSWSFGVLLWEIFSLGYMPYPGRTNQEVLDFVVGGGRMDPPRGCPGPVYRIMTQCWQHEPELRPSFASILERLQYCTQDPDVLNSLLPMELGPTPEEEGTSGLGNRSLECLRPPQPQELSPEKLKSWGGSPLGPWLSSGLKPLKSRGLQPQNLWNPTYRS

Row | Structure (SMILES) | inhibition [1] [%] | inhibition [2] [%] | inhibition [3] [%] | inhibition [4] [%] | inhibition [5] [%] | inhibition [6] [%] | inhibition [7] [%] | inhibition [8] [%] | inhibition [9] [%] | inhibition [10] [%] | inhibition [11] [%] | inhibition [12] [%] | inhibition [13] [%] | inhibition [14] [%] | inhibition [15] [%] | inhibition [16] [%] | inhibition [17] [%] | inhibition [18] [%] | inhibition [19] [%] | inhibition [20] [%]
1 | CCn1c(-c2nonc2N)nc2c(N3CCCC3)nccc21 | 1.81 | -1.12 | -0.65 | -1.62 | -1.43 | -0.78 | 1.06 | -2.27 | -0.36 | 0.51 | -0.6 | 1.31 | -0.07 | 1.13 | 0.52 | 0.24 | 1.56 | -3.32 | -1.91 | 1.25
2 | Nc1ncnc2occ(-c3ccc(NC(=O)Nc4cc(C(F)(F)F)cc(C(F)(F)F)c4)cc3)c12 | 90.6 | -2.07 | 10.8 | 22 | 88.4 | 33.8 | 82.2 | 6.28 | 38.8 | 2.1 | 23.7 | 4.96 | 37 | 3.86 | 34 | 0.69 | 14.4 | -0.72 | 10.3 | 77.6
3 | CC(C)=Cc1cccc2c1/C(=N/Nc1ccc(S(N)(=O)=O)cc1)C(=O)N2 | 67.5 | 2.15 | 4.23 | 5.7 | 52.1 | 4.73 | 10.1 | 3.66 | 14.7 | 1.87 | 11.3 | 6.78 | 35.8 | 5.19 | 29.9 | 0.25 | 3.48 | -0.76 | 19.6 | 7
4 | CS(=O)(=O)CCNCc1ccc(-c2ccc3ncnc(Nc4ccc(OCc5ccccc5)c(Cl)c4)c3c2)o1 | 1.79 | 0.03 | 2.97 | 1.42 | 1.36 | 7.05 | 1.37 | 1.77 | 9.7 | 0.32 | 4.23 | 1.21 | 6.25 | 1.19 | 5.08 | 4.37 | 30.6 | 5.04 | 7.4 | 3.89
5 | O=C(Nc1n[nH]c2nc(-c3ccco3)c(Br)cc12)C1CC1 | 4.71 | 4 | -1.99 | 2.25 | 1.3 | 1.23 | 1.62 | 1.39 | 6.71 | 1.93 | 0.72 | 4.37 | 4.24 | 2.54 | 3.6 | 1.42 | 4.5 | 1.38 | 6.65 | 2.24
6 | COc1cc(C=NNc2ncnc3c2cnn3-c2ccccc2)ccc1O | 67 | 2.68 | 8.84 | 4.5 | 37.6 | 8.24 | 12.3 | 19.4 | 63.9 | 2.19 | 6.55 | 17.1 | 65.9 | 13.3 | 62.8 | 6.78 | 34.5 | 21.5 | 88.6 | 7.87
7 | O=C1NC(=O)C(c2cccc(Cl)c2)=C1Nc1ccc(O)c(Cl)c1 | -2.75 | 0.75 | -6.88 | -1.24 | -2.14 | -1.77 | 1.92 | 1.6 | 6.56 | 0 | 0.35 | 1.27 | 3.18 | 0.38 | 3.63 | -0.5 | 3.08 | 0.77 | 3.7 | 0.25
8 | NCc1ccc(-c2nc(-c3ccc(Cl)c(O)c3)c(-c3ccncc3)[nH]2)cc1 | 2.11 | 1.93 | 5.11 | -0.4 | 0.77 | 1.37 | 6.11 | 5.93 | 33 | 1 | 1.88 | 6.73 | 42.8 | 4.81 | 37.1 | -0.12 | 6.1 | 5.53 | 14.5 | 0.08
9 | c1cnn2ncc(-c3ccnc(Nc4ccc5c(c4)OCCO5)n3)c2c1 | 106 | 3.21 | 9.72 | 49.2 | 93.3 | 38.1 | 83.5 | 3.28 | 9.06 | 6.2 | 21.9 | 7.12 | 12.7 | 4.02 | 11 | 4.03 | 19.6 | 3.78 | 16.8 | 5.35
10 | CCN1CCC(CC(=O)Nc2n[nH]c3nc(-c4cccs4)c(Br)cc23)CC1 | -0.08 | -1.28 | -0.19 | -3.78 | 0.16 | 3.05 | 2.07 | -1.7 | 4.73 | 0.15 | 0.89 | 0.07 | 1.67 | -0.46 | 1.82 | -0.67 | 3.05 | -0.73 | -0.38 | 0.33
11 | COC(=O)Nc1nc2cc(Oc3ccc(NC(=O)Nc4cccc(C(=O)O)c4)cc3)ccc2[nH]1 | 18.8 | 1.22 | 3.73 | -0.34 | 2.75 | 5.8 | 15.5 | -2.73 | -2.81 | 0.33 | -0.52 | 0.39 | 5.81 | 0.48 | 2.9 | 0.61 | 2.01 | -0.09 | 11.4 | -0.16
12 | COc1ccc(-c2nn3ncccc3c2-c2ccnc(Nc3ccc(Cl)c(C(F)(F)F)c3)n2)cc1 | 8.96 | 0.87 | 4.92 | -0.64 | 1.14 | 0.89 | -0.17 | -0.04 | 5.83 | 2.25 | 2.96 | 2.95 | 7.79 | 2.39 | 7.64 | 0.1 | 0.41 | 7.55 | 4.08 | 2.01
13 | NS(=O)(=O)c1ccc(N/N=C2\C(=O)Nc3ccc(C(=O)NCCc4c[nH]cn4)cc32)cc1 | 7.76 | 3.86 | 6.74 | 3.65 | 4 | -1.9 | 3.01 | 4.09 | 9.31 | 5.2 | 7.32 | 8.15 | 15.6 | 5.07 | 12.6 | 0.87 | 4.99 | 8.81 | 12.3 | 10.8
